# Bioassay records from PubChem.
# APOBEC3G inh – inhibitors of human APOBEC3G DNA deaminase. Q9HC16. recombinant A3G, ssDNA deamination FAM/TAMRA fluorescence. 0.28% of 330,000 active. inhibition, % at 20 µM;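 active means inhibition of at least 40% at 20 µM, with no more than 30% in the related APOBEC3A deaminase screen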;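 further: plate controls were DMSO wells with A3G for no effect and wells lacking A3G enzyme for full effect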
# Neddylation inh – blocks human cullin neddylation; P61081+Q13564; TR-FRET cullin neddylation, biochemical; inhibition, % at 25 µM; 0.58% of 360,000 active; AID 651699; in the data active means inhibition above about 36%
# Target sequence (P61081 whole entry, looked up): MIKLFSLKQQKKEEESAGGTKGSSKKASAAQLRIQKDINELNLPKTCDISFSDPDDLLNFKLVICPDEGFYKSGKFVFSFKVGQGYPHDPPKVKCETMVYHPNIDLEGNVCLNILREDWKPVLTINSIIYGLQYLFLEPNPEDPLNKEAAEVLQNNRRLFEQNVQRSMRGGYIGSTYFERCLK
# Target sequence (Q13564 whole entry, looked up): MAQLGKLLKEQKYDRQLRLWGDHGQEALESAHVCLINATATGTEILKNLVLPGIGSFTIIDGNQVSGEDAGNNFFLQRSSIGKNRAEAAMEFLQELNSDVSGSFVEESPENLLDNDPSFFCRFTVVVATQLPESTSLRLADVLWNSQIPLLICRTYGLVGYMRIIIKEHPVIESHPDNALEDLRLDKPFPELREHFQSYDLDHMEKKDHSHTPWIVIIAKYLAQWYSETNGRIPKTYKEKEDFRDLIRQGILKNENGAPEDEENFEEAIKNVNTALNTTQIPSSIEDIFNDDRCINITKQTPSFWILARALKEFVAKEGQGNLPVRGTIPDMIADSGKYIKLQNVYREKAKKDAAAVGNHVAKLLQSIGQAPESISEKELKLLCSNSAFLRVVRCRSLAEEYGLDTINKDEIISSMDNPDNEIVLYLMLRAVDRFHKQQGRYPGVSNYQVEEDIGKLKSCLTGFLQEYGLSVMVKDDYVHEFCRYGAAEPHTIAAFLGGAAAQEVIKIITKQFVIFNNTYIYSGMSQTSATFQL
# NPR1 activator – GC-A (human) enzyme activation | P16066 | HEK293 GC-A cells, cGMP TR-FRET, EC30 ANP; 0% at EC30 ANP, 100% saturating ANP | activation, % at 10 µM | 0.14% of 370,000 active | AID 1671463; in the data active means activation above about 40%
# APOBEC3A inh – blocks human APOBEC3A ssDNA deamination; P31941; recombinant A3A, FAM/TAMRA ssDNA deamination fluorescence; inhibition, % at 20 µM; 0.41% of 330,000 active; AID 493011;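 active means at least 40% inhibition at 20 µM here, with at most 30% in a related deaminase screen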;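 further: plate controls were A3A with DMSO for no effect and wells lacking A3A enzyme for full effect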
# GC-B act – GC-B (human) receptor activation; AID 1920062; activation, % at 10 µM; P20594; HEK293-GC-B cells, CNP EC30, cGMP TR-FRET; 0% at EC30 CNP, 100% saturating CNP; 0.11% of 370,000 active;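 active means activation at 10 µM reaching about 35% in either raw or pattern-adjusted values, limit read from the data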
# PfGluPho inh – PfG6PD (Plasmodium falciparum) enzyme inhibition; PfGluPho enzyme, NADPH resazurin-diaphorase fluorescence; inhibition, % at 20 µM; 0.78% of 350,000 active;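 active means inhibition reaching at least a set limit at 20 µM in the primary screen, cut at about 59% in these data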;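 further: 0% = DMSO wells with substrate and 100% = DMSO wells lacking glucose-6-phosphate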
# PfGluPho conf – PfG6PD inhibition, single-dose confirmed; inhibition, % at 20 µM; recombinant PfGluPho, NADPH-diaphorase-resazurin fluorescence; shares compounds with PfGluPho inh; 34% of 2,400 active;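 active means inhibition of at least 50% at 20 µM in any single replicate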;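 further: 0% = DMSO with substrate and 100% = DMSO lacking glucose-6-phosphate substrate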
# Diaph ctr 10uM – counter-screen for P. falciparum G6PD inhibitors: diaphorase inhibitors, oxidizers; shares compounds with PfGluPho inh; diaphorase-coupled resazurin reduction, fluorescence, NADPH 10 uM; inhibition, % at 20 µM; 39% of 820 active; AID 504862;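 active means average inhibition reaching 50% or more with the compound at 20 µM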;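 further: resorufin red fluorescence formed as diaphorase reduces resazurin using NADPH; 0% = DMSO with enzyme and 100% = DMSO without enzyme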
# Diaph ctr 30uM – inhibits diaphorase or oxidizes, flagging false PfG6PD hits; shares compounds with PfGluPho inh; Diaphorase/resazurin coupled assay, resorufin fluorescence, 30 uM NADPH; inhibition, % at 20 µM; 29% of 820 active; AID 504863;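 active means inhibition averaging 50% or more, tested at 20 µM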;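 further: 0% = DMSO with enzyme and 100% = DMSO wells lacking diaphorase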
# * = called active by the depositor; · = no result shown. Only some compounds are listed: those with a hit (about 2% of all), similar ones and a draw of the others.
SMILES,APOBEC3G inh,Neddylation inh,NPR1 activator,APOBEC3A inh,GC-B act,PfGluPho inh,PfGluPho conf,others
O=C1C(Cl)=C(NCCc2ccccc2)C(=O)c2ccccc21,·,-67,4,·,-4,97*,80*,Diaph ctr 10uM=2;Diaph ctr 30uM=-2
CCCCCC[C@@H](CC)CN(C(=O)Oc1ccccc1)c1ccccc1,·,·,-1,·,-2,·,·,
CCOC(=O)N1CCN(C(=O)C[C@H]2C[C@@]3(C(=O)OC)C(=C[C@H](C(C)(C)C)O[C@@H]3C)N(Cc3ccco3)C2=O)CC1,·,·,-5,·,-1,·,·,
COC(=O)[C@]12C[C@H](CC(=O)N3CCSCC3)C(=O)N(Cc3ccc(Cl)cc3Cl)C1=C[C@H](C(C)(C)C)O[C@@H]2C,·,·,-19,·,-11,·,·,
O=C(CCc1ccccc1)N[C@H]1[C@@H](OC(=O)c2cccnc2)CCC[C@@]12C(=O)N(Cc1ccccc1)c1ccccc12,·,·,-5,·,-3,·,·,
Cc1ccc(S(=O)(=O)C=CS(=O)(=O)c2ccc(C)cc2)cc1,·,3,-6,·,26,113*,93*,Diaph ctr 10uM=-3;Diaph ctr 30uM=-1
O=C(CN1CCN(c2ccccc2)CC1)NC(=O)NCc1ccco1,4,-7,2,4,6,-7,·,
CCCOc1ccc(N)cc1N,36,-10,-3,7,-2,115*,70*,Diaph ctr 10uM=52*;Diaph ctr 30uM=51*
CCc1ccc2oc(C(=O)Nc3ccc(S(N)(=O)=O)cc3)c(C)c2c1,-5,·,-4,-3,0,-8,·,
Cc1c(C(=O)Nc2cccc([N+](=O)[O-])c2)cnn1-c1ccccc1,2,-39,-1,2,1,74*,27,
O=C(Nc1cccc(C(F)(F)F)c1)OCCCN1CCC2(CCC(c3ccccc3)CC2)C1=O (stereo unspecified),·,·,-1,·,3,·,·,
CC1(OC(=O)CCc2ccccc2)C(=O)C=C2C=C(c3ccc(C#N)cc3)N(C(CO)CO)C=C2C1=O (stereo unspecified),-9,17,0,-1,2,65*,23,
COc1ccc(-n2c(COc3ccccc3)nnc2SCC(=O)Nc2ccccc2-c2ccccc2)cc1,·,·,-12,·,-1,·,·,
Cc1cc(O)c(C(C)C)cc1N=Cc1ccc([N+](=O)[O-])cc1,·,-23,-1,·,-4,91*,62*,Diaph ctr 10uM=49;Diaph ctr 30uM=15
CCN=C1NC(CCc2ccccc2)C(C(=O)OC)=C(C)N1Cc1ccccc1C(F)(F)F (stereo unspecified),·,·,-8,·,-10,·,·,
Nc1cc2nc[nH]c2cc1N,23,-10,-10,7,1,60*,-10,
CN(C)C(=O)NCCCC#Cc1ccccc1,·,·,0,·,6,·,·,
Cc1ccc(N=Cc2ccc[nH]2)c(O)c1,-4,3,-4,-3,2,77*,40,
CC(C)C[C@H]1COc2cc(Br)ccc2S(=O)(=O)N1Cc1cn(Cc2ccc(F)cc2)nn1,·,·,1,·,7,·,·,
O=C(Nc1nnc(C2CC2)s1)c1ccc(Cl)nc1,-6,29,-4,-2,3,80*,58*,Diaph ctr 10uM=64*;Diaph ctr 30uM=50
COc1ccc(-c2c3c(cc(C)[n+]2[O-])oc2ccc(OC)cc23)cc1,-5,23,-6,0,2,6,·,
COc1ccc(Cl)cc1C=CC=Nc1ccccc1O,·,-11,0,·,-3,76*,19,
CCOc1cc(NC(=O)c2ccco2)c(OCC)cc1NC(=O)c1ccco1,-7,·,-3,0,-5,-14,·,
Cc1ccnc(Nc2nc(-c3ccccc3)cs2)c1,-4,-2,6,0,-1,-2,·,
O=C1CC(N2CCN(c3ccc(O)cc3)CC2)C(=O)N1c1ccc2c(c1)OCO2 (stereo unspecified),13,-3,3,-4,2,60*,29,
